Results on 45 sequences are retold here after publication PMC7819943, “Rice protein-binding microarrays: a tool to detect cis-acting elements near promoter regions in rice”.

Over roughly 68,000 sequences, “fluorescence intensity (a.u.)” has its median near 9,100; the highest 2% begin near 16,000. Many of the other results were omitted from the sample, so the highest values are more common in it than they were.

Chain of OsWRKY34 (Q0JBA9 entry or part of it): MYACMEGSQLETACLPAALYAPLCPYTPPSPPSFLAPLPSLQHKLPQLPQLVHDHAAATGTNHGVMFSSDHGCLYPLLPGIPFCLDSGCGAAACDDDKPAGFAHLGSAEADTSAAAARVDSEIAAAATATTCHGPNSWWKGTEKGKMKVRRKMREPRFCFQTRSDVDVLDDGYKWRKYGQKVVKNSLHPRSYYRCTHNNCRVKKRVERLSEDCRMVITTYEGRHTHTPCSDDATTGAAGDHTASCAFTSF

The test concerns the target OsWRKY34 (Oryza sativa, UniProt Q0JBA9 1-250). In words: protein-binding microarray (RPBM); PBS, 2% BSA, 51.3 ng/ul salmon testes DNA, 50 uM zinc acetate, 200 nM TF, 25 C, 1 h; high values mean tight binding. The following applies: protein: recombinant; tags: N-terminal polyhistidine and DsRed monomer fusion (pET32a); label: CyDye5-dUTP incorporated in the synthesized complementary strand; 3' TTTTT single-stranded linker to array surface; dsDNA, one strand shown. Summed up:
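Polyhistidine-tagged DsRed fusions of transcription factors, joined at the N-terminus, were expressed in E. coli BL21-CodonPlus and isolated on Ni–NTA. They were incubated at 200 nM for 1 h at 25 °C on a custom Agilent array, double-stranded and BSA-blocked, in PBS with 2% BSA, salmon testes DNA and 50 µM zinc acetate. The binding signal is per-feature fluorescence intensity (arbitrary units) read on an Axon 4000B scanner after washing.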
In the case of “TTTCAGAGCTATTTGGCCTTTAATACACTTTCCTATTAAGCGGAGTCACCTAGTGCAG”, the binding signal was 8710 fluorescence intensity (a.u.). As for “TCAGTGTTGAGTAGGGTTGGCAGGCGAGCACGCAGTAATGCGGAGTCACCTAGTGCAG”, the figure is 8190 fluorescence intensity (a.u.); as for “CCGCCGCTACTCTCCATCATTTCAGTTTTCTCTCGAGTCACGGAGTCACCTAGTGCAG”, 10200 fluorescence intensity (a.u.); as for “ATACCCGATCTCATTATTATGAACCAGTTATGTAATAACACGGAGTCACCTAGTGCAG”, 8020 fluorescence intensity (a.u.). In the case of “TTTCTTGGTTCCTGTGTCTAAGCCAGCTGTAAACTTACAACGGAGTCACCTAGTGCAG”, the binding signal is 8450 fluorescence intensity (a.u.). As for “AACATAAACACACATCATTTCCTGTCCCTTGCACGCTACGCGGAGTCACCTAGTGCAG”, the figure is 10000 fluorescence intensity (a.u.); as for “ATCCGTGTATTATAGCGTTTCGTAGTAGTATTTTTATGTCCGGAGTCACCTAGTGCAG”, 9280 fluorescence intensity (a.u.).

With “TTCGGGGAGGGTTTTCGGGGACAGCAGCTGCGGGCTTAAACGGAGTCACCTAGTGCAG”, the binding signal is 18700 fluorescence intensity (a.u.). Next, “CGGGTTTGATTTGATTTGATTTTGATTTTGATTTGCTTCTCGGAGTCACCTAGTGCAG”: 8190 fluorescence intensity (a.u.); “CACAATAGACCACCCGAAACCACATCTTCAACACTTCAATCGGAGTCACCTAGTGCAG”: 8530 fluorescence intensity (a.u.). As for “TTTTGGATTTTGTTTCATTTTTTTTACATGCATTGGATTACGGAGTCACCTAGTGCAG”, the figure is 8120 fluorescence intensity (a.u.); as for “TAGTTTTCTCAGGTGTTTGGGAATTGGTTGGTGAAGATGACGGAGTCACCTAGTGCAG”, 9450 fluorescence intensity (a.u.).

Regarding “CGCCCAAGCTAGCTAGTGGCCATTATCCCATGGATATTTCCGGAGTCACCTAGTGCAG”, the binding signal is 8280 fluorescence intensity (a.u.). Next, “GCTTTTTTTTTTTCTTTCTTTCTTTTTCCCCTTCGGCTTCCGGAGTCACCTAGTGCAG”: 12500 fluorescence intensity (a.u.); “CGTTCTGTCATTTGGGTTTTATGTTTGTTCTCTCTTGTTTCGGAGTCACCTAGTGCAG”: 12000 fluorescence intensity (a.u.).

For the sequence “CTGGGGAGGGCGACGGCGCAGTGCGGGGTGGACGGGAGCGCGGAGTCACCTAGTGCAG”, the binding signal was 8270 fluorescence intensity (a.u.). As for “ACTCTCTTCCTCACGACGCACCACGGGCTAGCCACTCCTACGGAGTCACCTAGTGCAG”, the figure is 8340 fluorescence intensity (a.u.); as for “ATTGACTTTTTCTTACACTGTTTAACCATTCGTCTTATTCCGGAGTCACCTAGTGCAG”, 14000 fluorescence intensity (a.u.); as for “TCAGTAGCATTTCCGGGTCCCATCTATATGGACTAATTTTCGGAGTCACCTAGTGCAG”, 9100 fluorescence intensity (a.u.). Next, “TTTGACGCTGTTGACTTTTTTTAACATGTTTGACTGTTCGCGGAGTCACCTAGTGCAG”: 32700 fluorescence intensity (a.u.); “GGAGGAGGAGCTAGGGTTTCGGATGGGAGGAGGAGGAGGGCGGAGTCACCTAGTGCAG”: 8800 fluorescence intensity (a.u.). Next, “ATTCTCAAGTTTGAATTGGGTGTATTGGGTTGGGCTAAATCGGAGTCACCTAGTGCAG”: 16700 fluorescence intensity (a.u.); “GGTTGGTGCTGTATTGTTTGAGGGGAGGGGATTCCATTTTCGGAGTCACCTAGTGCAG”: 47400 fluorescence intensity (a.u.). As for “GAGGAGGGACTCGGGGCGGGAGGAAGACGGCGAGGAGGGGCGGAGTCACCTAGTGCAG”, the binding signal is 16500 fluorescence intensity (a.u.). As for “GCTTACTGGTTATGGTTGGTAGGGTTGGACGTGTAACAGACGGAGTCACCTAGTGCAG”, the figure is 20900 fluorescence intensity (a.u.); as for “ATACCCGTCTTTTCCTTCCCTTTCATCAATTGCCTCTTGTCGGAGTCACCTAGTGCAG”, 11500 fluorescence intensity (a.u.).

For the sequence “TTTTTCTTTTCTTTTTTGCTTTTGAATTGTGGGGTTGTAACGGAGTCACCTAGTGCAG”, the binding signal was 8790 fluorescence intensity (a.u.).

With “GGGGTAATTTCTCTGTGTTTTGAGTTGAGGGAGATAATTCCGGAGTCACCTAGTGCAG”, the binding signal was 16900 fluorescence intensity (a.u.). For “ATCTCTTAACCTTTTTCTTATTACCAAACATGCTAACGGTCGGAGTCACCTAGTGCAG”, the binding signal is 8030 fluorescence intensity (a.u.). As for “CACCGCCATCTTCCTCTTCTTCTTCGTCGTCGTGGTTGGCCGGAGTCACCTAGTGCAG”, the figure is 11100 fluorescence intensity (a.u.).

As to “GAGGGTGGGTGCTTGCTGGCCAGACATTAAAACAATGTGTCGGAGTCACCTAGTGCAG”, the binding signal was 9670 fluorescence intensity (a.u.).

With “TTCCAACTACCTAGCTCAGCTTAGTCTCTGGTTGACCATTCGGAGTCACCTAGTGCAG”, the binding signal is 8450 fluorescence intensity (a.u.). “TCTTACTTGCATGTGAACACCTCTTTGTCGGTTTTTCCATCGGAGTCACCTAGTGCAG”: the binding signal is 10400 fluorescence intensity (a.u.).

As to “ATGGCAACGACCCAGTTCTGTCCGAGTAGGACTCCTTCCACGGAGTCACCTAGTGCAG”, the binding signal is 8310 fluorescence intensity (a.u.). On to “ATATTTGACGCCGTTGACTTTTTTAAACATATTTAACTGTCGGAGTCACCTAGTGCAG”, for which the binding signal was 14600 fluorescence intensity (a.u.). As for “AGAGTTCTTATCCTAGTTTTTCCAACTCACTTATCTCGTTCGGAGTCACCTAGTGCAG”, the figure is 10900 fluorescence intensity (a.u.); as for “CTCACCTACCGCATCTGTGTTCCTTTTGCTTTCTTTCTTTCGGAGTCACCTAGTGCAG”, 18100 fluorescence intensity (a.u.); as for “GGACGGAGGGGCGGGGTGCGACGCGGACGGCGGCGGCGGGCGGAGTCACCTAGTGCAG”, 13500 fluorescence intensity (a.u.).

Take “GAGCTGGGGTGGTGTTTGTTTGTGGGTGTGTTTGTGTGCTCGGAGTCACCTAGTGCAG”: the binding signal was 15900 fluorescence intensity (a.u.). As for “GGTGACTGATAATTATTATTTTCTTTGTTTCACATTATACCGGAGTCACCTAGTGCAG”, the binding signal was 14200 fluorescence intensity (a.u.). Next, “TGTTTGCTTATTACTATTTTTTTTGGGGCGGGAAATTAAACGGAGTCACCTAGTGCAG”: 14100 fluorescence intensity (a.u.); “TAAACTCGTCTTATCCGCATGATTGTTGACTATAGTATGTCGGAGTCACCTAGTGCAG”: 9300 fluorescence intensity (a.u.). As for “TGGGAGCTTTGCTTGGGGTGTGTGTGTGTTTGGGTGGTGCCGGAGTCACCTAGTGCAG”, the figure is 10900 fluorescence intensity (a.u.); as for “CTAAATGTTTAACGCCGTTGACTTTTTAAAACATATTTGACGGAGTCACCTAGTGCAG”, 13400 fluorescence intensity (a.u.); as for “CGCTGACCACGTTGACCATCTTCCATTTCTTCCCCTCGCCCGGAGTCACCTAGTGCAG”, 18600 fluorescence intensity (a.u.).
